Tb PYK inh: qHTS of Trypanosoma Brucei Inhibitors; pyruvate kinase (Trypanosoma brucei), Q57TT1; TbPYK enzyme, Kinase-Glo Plus ATP luminescence, 45 min; Potency, µM (series often up to 76.8 µM), for the others: at the top dose activity, negative = inhibition, hits mostly inhibitors; actives 0.12% (n = 410,000); active = well fitted curve in the direction sought with a large enough effect; inconclusive = small, poorly fitted or top-dose-only effect, or another doubt; inactive = no such curve, though single readings can be large; an effect the other way counts as inactive or inconclusive; also: potency is read from the fitted curve at half-maximal effect; % is scaled to controls: 0 for no effect and ±100 for the full control effect; nearly all actives have a fitted effect of over 50% in size
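Quantitative HTS: titrated library compounds versus trypanosomal pyruvate kinase in TEA buffer (pH 7.2) containing KCl, MgCl2, BSA and Tween-20. Reactions were initiated with ADP, 130 uM final. Kinase-Glo Plus luminescence was read after 45 min at RT.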
Shiga inhibitor: A qHTS for Small Molecule Inhibitors of Shiga Toxin; Vero cells, Shiga toxin protein synthesis inhibition reporter; inhibition, % at 38.7 µM; actives 9.2% (n = 290,000); AID 2315, 2010; in the data active = inhibition mostly above about 28%, no sharp cut-off; inactive = mostly below about 43%; also: 0% is about no effect
LmPK inh: qHTS Assay for Inhibitors of Leishmania Mexicana Pyruvate Kinase (LmPK) | purified LmPK, Kinase-Glo ATP luminescence, 1 h | Potency, µM (titrated, usually from 57.5 µM), inactives show top-dose activity change, negative = inhibition, actives largely listed as inhibitors | Q27686 | actives 0.37% (n = 290,000); active = well fitted curve in the direction sought with a large enough effect; inconclusive = small, poorly fitted or top-dose-only effect, or another doubt; inactive = no such curve, though single readings can be large; an effect the other way counts as inactive or inconclusive; also: potency is read from the fitted curve at half-maximal effect; % is scaled to controls: 0 for no effect and ±100 for the full control effect
Target sequence (Q27686 whole entry, looked up): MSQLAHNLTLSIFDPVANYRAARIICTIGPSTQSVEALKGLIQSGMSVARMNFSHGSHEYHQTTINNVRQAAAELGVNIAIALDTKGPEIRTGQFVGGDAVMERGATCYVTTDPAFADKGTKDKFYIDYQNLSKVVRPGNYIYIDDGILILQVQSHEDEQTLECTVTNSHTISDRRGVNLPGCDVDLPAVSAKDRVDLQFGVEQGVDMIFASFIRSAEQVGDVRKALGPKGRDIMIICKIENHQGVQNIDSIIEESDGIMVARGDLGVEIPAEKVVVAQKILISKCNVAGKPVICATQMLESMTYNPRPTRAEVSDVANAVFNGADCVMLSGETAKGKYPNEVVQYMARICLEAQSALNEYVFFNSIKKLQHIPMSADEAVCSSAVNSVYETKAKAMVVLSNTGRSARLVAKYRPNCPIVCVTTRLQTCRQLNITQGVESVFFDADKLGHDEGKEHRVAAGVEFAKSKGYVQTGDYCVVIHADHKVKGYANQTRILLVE
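Pyruvate kinase activity monitored as ATP production (luciferase luminescence). Conditions: 0.1 nM enzyme, 0.5 mM PEP, 0.1 mM ADP, 1 h, RT; normalized against uninhibited and no-enzyme wells.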
SARS PLP yeast: qHTS of Yeast-based Assay for SARS-CoV PLP; S. cerevisiae expressing SARS-CoV PLpro, growth rescue; Potency, µM (doses to about 32.9 µM), without a hit: top-dose activity, positive = growth rescue, most hits filed as activators; actives 0.19% (n = 330,000); also: potency is read from the fitted curve at half-maximal effect; 0% is about no effect; nearly all actives have a fitted effect of over 55% in size
Cycloheximide cs: Cycloheximide Counterscreen for Small Molecule Inhibitors of Shiga Toxin | actives 12% (n = 300,000) | max response, % | cell reporter, cycloheximide protein synthesis inhibition counterscreen; in the data active = max response mostly above about 13%, no sharp cut-off; inactive = mostly below about 14%; also: read at 38.3 µM for the half of the compounds with a filed dose; 0% is about no effect
NS1 function inh: qHTS Assay for Inhibitors of Influenza NS1 Protein Function | actives 0.4% (n = 270,000) | Potency, µM (top dose mostly 46.1 µM), for inactives: top-dose activity, positive = more growth; also: potency is read from the fitted curve at half-maximal effect; actives are rising curves; nearly all actives have a fitted effect of over 50% in size
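OD600 was taken as the measure of yeast growth restored by compound in an NS1-expressing S. cerevisiae strain. Cells had been washed out of glucose medium and diluted 1:100 into galactose -URA medium, pH 6.0.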
* hit, by the source's call. The entries come from a sample that favours hits as a whole. Unless noted, calls follow the shape of the full dose curve.

`O=C(NCc1ccccc1)NC(=O)c1ccccc1` gave Tb PYK inh -6%, Shiga inhibitor 47, LmPK inh -4%, SARS PLP yeast -4%, Cycloheximide cs 2 and NS1 function inh -7%.
`CN1CCN(c2ncnc3c2cnn3-c2ccc(Cl)cc2)CC1` gave Tb PYK inh 1%, Shiga inhibitor 66*, LmPK inh 4%, SARS PLP yeast -10%, Cycloheximide cs 42* and NS1 function inh 0%.
`CC(C)c1ccc(NC(=O)c2cnc3sc(N4CCOCC4)nn3c2=O)cc1` gave Tb PYK inh 2%.
Screening C/C(=N/Nc1nc(C)cc(-c2ccccc2)n1)c1ccco1 returned Tb PYK inh 1%, Shiga inhibitor 56, LmPK inh -1%, SARS PLP yeast -14%, Cycloheximide cs 21* and NS1 function inh 0%.
Screening O=C(COC(=O)c1ccc(O)cc1O)Nc1ncc(Cl)cc1Cl returned Tb PYK inh 2% and SARS PLP yeast -7%.
Screening O=C(NNC(=O)c1cnccn1)c1ccc(Cl)cc1 returned Tb PYK inh 4%, Shiga inhibitor 23, LmPK inh 2%, SARS PLP yeast 0%, Cycloheximide cs 22* and NS1 function inh -8%.
`COc1ccc(Cl)c(-c2cc(C(=O)NC(C)C)[nH]n2)c1` gave Tb PYK inh -2%.
`CCOCCc1nn2c(=O)cc(CSCC(=O)Nc3ccccc3)nc2s1` gave Tb PYK inh -2%, Shiga inhibitor 14, LmPK inh 3%, SARS PLP yeast 7%, Cycloheximide cs 21* and NS1 function inh 14%.
`O=C(/C=C/c1cccc(Cl)c1)NNC(=O)c1ccncc1` gave Tb PYK inh -3% and SARS PLP yeast 0%.
Screening COc1ccc(C2=CC(c3cccc(C)c3)n3nnnc3N2)cc1 (centres undefined) returned Tb PYK inh 2%, Shiga inhibitor 43 and Cycloheximide cs 28*.
`CCOC(=O)c1cc2c(s1)-c1c(C)cccc1OC2` gave Tb PYK inh 2%, Shiga inhibitor 168*, LmPK inh 6%, SARS PLP yeast -7%, Cycloheximide cs 51* and NS1 function inh -59%.
CCOC(=O)C1=C(Nc2ccc(OC)cc2)C(N)=NC1=N was read as Tb PYK inh 6%.
`O=C(OCc1ccc(Cl)cc1)c1cccnc1Cl` gave Tb PYK inh 4%, Shiga inhibitor 55, LmPK inh -4%, SARS PLP yeast -2%, Cycloheximide cs 18* and NS1 function inh -7%.
For CC(=O)Nc1ccc(-c2noc(-c3csc([C@@H]4C[C@H](O)[C@@H](CO)O4)n3)n2)cc1 the results were Tb PYK inh 7%.
Screening O=C(Nc1nccs1)c1ccc(CSc2ccccc2)o1 returned Tb PYK inh 1%, Shiga inhibitor 107*, LmPK inh -3%, SARS PLP yeast 23%, Cycloheximide cs 58* and NS1 function inh -18%.
Screening COc1cc(/C=C2\C(=O)N(CCC#N)N=C2C)ccc1OCC(=O)Nc1ccccc1 returned Tb PYK inh inconclusive, Shiga inhibitor 66*, LmPK inh 1%, SARS PLP yeast -16%, Cycloheximide cs 63* and NS1 function inh 15%.
For Cc1ccc(Sc2ncccc2C(=O)NCc2cc([N+](=O)[O-])ccc2O)c(C)c1 the results were Tb PYK inh -6%, Shiga inhibitor 104*, LmPK inh -10%, SARS PLP yeast -10%, Cycloheximide cs 66* and NS1 function inh -81%.
O=C(NC(=S)NCc1ccccc1)c1ccccc1F was read as Shiga inhibitor 10, LmPK inh 1%, SARS PLP yeast 17%, Cycloheximide cs 13 and NS1 function inh 5%.
